Most compounds without a hit are left out; they make up all but 1.3% or so of the library.
TRPML1 agonist – activates the human TRPML1 channel. Q9GZU1. AID 624414. activation, % (concentration not given with the values). 410,000 tested, 0.12% active. TRPML1-expressing cells, Ca2+ dye fluorescence, FDSS; in the data active means activation above about 50%; inconclusive means mostly about 30% to 49%; further: 0% is about no effect
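Calcium fluorescence on an FDSS kinetic reader gave the read-out. Tet-induced TRPML1-DL cells were plated overnight, dye-loaded (Ca8 with quencher, 45-90 min, room temperature, dark), then read 110 s after compound addition, and again 110 s after 4uM final 54-4 (EC80).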
KCNH2 WT inh – inhibitors of human wildtype KCNH2 potassium channel. 340,000 tested, 0.37% active. activity change, % at 1.84 µM. U2OS, BacMam KCNH2, thallium flux FluxOr; stronger effect = lower value;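 active means maximum activity change below -70%; inconclusive means maximum activity change between -70% and -50%; inactive means maximum activity change above -50%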; further: on the % scale 0 is the no-effect control and ±100 the full control effect
Target sequence (Q12809 whole entry, looked up): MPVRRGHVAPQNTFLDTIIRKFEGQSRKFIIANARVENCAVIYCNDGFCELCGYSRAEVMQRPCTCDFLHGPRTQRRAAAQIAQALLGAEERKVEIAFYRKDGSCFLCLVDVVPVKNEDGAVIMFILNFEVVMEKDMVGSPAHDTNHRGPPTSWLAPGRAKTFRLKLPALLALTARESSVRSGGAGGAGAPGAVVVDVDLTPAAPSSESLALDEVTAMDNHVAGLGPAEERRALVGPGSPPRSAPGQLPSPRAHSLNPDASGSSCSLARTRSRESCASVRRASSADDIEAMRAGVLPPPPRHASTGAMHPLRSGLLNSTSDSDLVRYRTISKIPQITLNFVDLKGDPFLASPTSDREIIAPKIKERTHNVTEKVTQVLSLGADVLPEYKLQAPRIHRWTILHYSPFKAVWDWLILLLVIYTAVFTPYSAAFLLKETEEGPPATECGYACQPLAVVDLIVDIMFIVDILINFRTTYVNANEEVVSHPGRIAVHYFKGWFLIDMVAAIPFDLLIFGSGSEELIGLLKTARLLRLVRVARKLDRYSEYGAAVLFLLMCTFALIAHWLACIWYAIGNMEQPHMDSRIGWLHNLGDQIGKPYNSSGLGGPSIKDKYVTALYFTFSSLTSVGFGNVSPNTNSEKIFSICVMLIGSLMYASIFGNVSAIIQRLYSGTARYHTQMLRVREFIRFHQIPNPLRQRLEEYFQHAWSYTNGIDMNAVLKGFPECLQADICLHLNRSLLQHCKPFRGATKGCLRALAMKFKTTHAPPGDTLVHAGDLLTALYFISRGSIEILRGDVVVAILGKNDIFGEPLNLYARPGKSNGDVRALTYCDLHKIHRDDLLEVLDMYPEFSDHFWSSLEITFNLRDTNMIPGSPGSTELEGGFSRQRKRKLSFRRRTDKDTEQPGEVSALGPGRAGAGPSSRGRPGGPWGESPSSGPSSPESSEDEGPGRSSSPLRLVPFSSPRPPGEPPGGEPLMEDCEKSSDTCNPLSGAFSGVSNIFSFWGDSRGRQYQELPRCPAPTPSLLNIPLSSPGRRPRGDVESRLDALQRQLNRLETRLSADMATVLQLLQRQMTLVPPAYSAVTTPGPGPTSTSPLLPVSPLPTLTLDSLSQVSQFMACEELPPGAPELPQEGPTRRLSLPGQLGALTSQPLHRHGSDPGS
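U2OS cells were transduced with wild-type KCNH2 virus (2.03 x 10^8 / mL) for 4 h at room temperature, then cultured overnight at 37 C. Thallium flux was read with FluxOr dye. Rate constants were normalized to DMSO controls.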
KCNH2 3.1 inh – KCNH2 3.1 (human) potassium channel inhibition | U2OS KCNH2 3.1, thallium flux FluxOr; stronger effect = lower value | activity change, % (tested at about 1.8 µM) | 340,000 tested, 0.95% active | AID 720553;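 active means maximum activity change below -70%; inconclusive means maximum activity change from -70% to -50%; inactive means maximum activity change above -50%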;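 further: thallium influx rate constant from kinetic fluorescence after stimulation buffer; on the % scale 0 is the no-effect control and ±100 the full control effect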
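We transduce U2OS cells with the mutant 3.1 virus, culture them overnight, load FluxOr with Red40 quencher for 45 min, then add stimulation buffer and read kinetically for 2 min to derive a normalized rate constant.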
TRPML1 blocker – inhibitors of human TRPML1 channel; 390,000 tested, 0.02% active; Q9GZU1; AID 624415; activity change, negative = inhibition, % (test concentration not listed); TRPML1-inducible cells, Ca2+ dye fluorescence, FDSS; stronger effect = lower value; inhibition of EC80 agonist-evoked calcium signal; in the data active means activity change below about -50%; inconclusive means between about -30% and that limit;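 further: stimulus is agonist 54-4 at its EC80 concentration; on the % scale 0 is the no-effect control and ±100 the full control effect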
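Calcium fluorescence in TRPML1-DL cells induced overnight with Tet: a 110 s read after compound pin addition, then a 110 s antagonist read after challenge with 54-4 at 4 uM final (EC80).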
TRPV1 PAM – enhances activation of the human vanilloid receptor TRPV1. Q8NER1. TRPV1-expressing cells, Fluo-8 calcium influx, capsaicin EC20 potentiation. potentiation, % at 8.33 µM. 320,000 tested, 0.02% active; in the data active means potentiation above about 80%; inconclusive means between about 30% and that limit; further: 0% is about no effect
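TRPV1-expressing cells were cultured overnight at 35.5C and loaded with Fluo-8 calcium dye for 40 to 90 min at room temperature. After a 10 s baseline, compound was added and calcium influx was read kinetically for 3 min (ex 480/em 520 nm).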
TRPV1 ag – activates the human vanilloid receptor TRPV1 | Q8NER1 | TRPV1-expressing cells, Fluo-8 calcium influx, agonist mode | activation, % at 8.33 µM | 320,000 tested, 0.19% active; in the data active means activation above about 80%; inconclusive means between about 30% and that limit; further: 0% is about no effect
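Cells expressing TRPV1 were dye-loaded with Fluo-8 and read kinetically: 10 s baseline, 3 min after compound (agonist portion), then 2 min after EC20 capsaicin (allosteric enhancer portion). Calcium-bound dye fluorescence at 480/520 nm.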
* = called active by the depositor; ? = inconclusive; / = no result shown.

SMILES	TRPML1 agonist	KCNH2 WT inh	KCNH2 3.1 inh	TRPML1 blocker	TRPV1 PAM	TRPV1 ag
CCCC(=O)N(c1ccc2oc3c(c2c1)CCCC3)S(=O)(=O)c1ccc(CC)cc1	64*	/	/	-25	/	/
CN1C(=O)/C(=C/c2ccc3c(c2)OCO3)N=C1c1ccccc1	4	-2	-123*	12	-19	24
CC(C)CC1C(=O)N(Cc2cn(CCC3OCCCO3)nn2)CCS(=O)(=O)N1Cc1ccc(-c2ccccc2)cc1 (configuration not stated)	0	-6	-9	-8	/	/
COc1ccc(C2C(=O)N(C3CCCCCC3)CC(=O)N2CCC2=CCCCC2)cc1 (configuration not stated)	0	/	/	7	/	/
Cc1ccc(N2CC(NC(=O)Cc3cccs3)CC2=O)cc1C (configuration not stated)	-1	/	/	-25	/	/
CCN(CC)c1ccc(NC(=O)CN2CCN(CC(=O)Nc3ccc(OC)cc3)CC2)cc1	-1	6	-86*	-14	8	1
Cc1nc(C)c(-c2ccc(SCc3cccc(F)c3)nn2)s1	1	0	-94*	14	-8	4
COc1ccc(Nc2sc(C(=O)c3ccc(Cl)cc3)c(N)c2C(=O)Nc2ccccc2OC)cc1	?	-1	5	4	8	2
CCN(CC)S(=O)(=O)c1ccc(/C=C/C(=O)Nc2ccc(N3CCOCC3)cc2)cc1	-1	3	-3	-9	-18	90*
CCC(C)(C)C(=O)Nc1cc([N+](=O)[O-])ccc1F	-1	-250*	-176*	93	14	-7
O=C(NCc1ccco1)c1cccc(NS(=O)(=O)c2cccc(F)c2)c1	0	-1	10	5	15	-3
O=C(Nc1c(C(=O)N2CCOCC2)oc2ccccc12)c1cccc([N+](=O)[O-])c1	-1	6	3	2	-23	17
CCOc1cc(/C=C(\C#N)C(=O)NCC2CCCO2)ccc1OCC(N)=O (configuration not stated)	0	-136*	-185*	-9	0	0
COc1cc2oc3ccccc3c2cc1N(CC(=O)N(C)C)S(=O)(=O)c1ccccc1	1	17	-84*	0	-24	?
CCN1/C(=c2/s/c(=C3/C(=O)N(c4ccccc4)N=C3C)n(CC)c2=O)C=Cc2ccccc21	0	-7	-14	9	/	/
CCNS(=O)(=O)c1ccc(Br)c(OC)c1	3	-29	-93*	-4	5	2
Cc1c(C(=O)OCC(=O)N2CCN(c3ccccc3)CC2)oc2ccccc12	2	-1	-11	19	/	/
O=C(C1COc2ccccc2O1)N1CCN(c2ccc([N+](=O)[O-])cc2)CC1 (configuration not stated)	0	3	-73*	15	/	/
O=C(c1ccccc1)N1CCc2cc(CNS(=O)(=O)c3ccc(Cl)s3)ccc21	2	/	/	22	/	/
CSc1ccc(S(=O)(=O)NCc2ccc(C)cc2)cc1	1	41	-78*	86	1	15
CCOc1ccccc1CNC(=O)CN1C(=O)CCc2cc(S(=O)(=O)N3CCCCC3)ccc21	-1	/	/	8	/	/
O=C(/C=C1\NC2(CCCC2)Cc2ccccc21)C(=O)N/N=C/c1ccccc1O	2	-22	-85*	2	?	15
Cc1ccc(CNC(=O)Cc2ccc(-n3cccc3)cc2)cc1	1	-3	-1	23	-3	4
Clc1ccccc1CN(Cc1ccccc1)C(c1cccs1)c1nnnn1C1CCCC1 (configuration not stated)	0	-2	12	16	1	28
O=[N+]([O-])c1ccc(N2CCN(c3cccc(Cl)c3)CC2)nc1	/	23	-32	/	-3	2
Cc1ccc(S(=O)(=O)N2CCN(c3nc(Nc4ccccc4O)nc4ccccc34)CC2)cc1	0	/	/	/	/	/
CCc1cc(=O)[nH]c(SCc2cccc3ccccc23)n1	3	2	-110*	16	?	-1
Cc1c(NS(=O)(=O)c2ccccc2F)c(=O)n(-c2ccccc2)n1C	0	-9	-2	-1	6	-2
Cc1ccc(NC(=O)Cn2cc(C(=O)C3CCCCC3)c3ccccc32)cc1	1	/	/	-10	/	/

Source: PubChem BioAssay
